# Assay outcomes from PubChem.
# Most compounds without a hit are left out; they make up all but 21% or so of the library.
# Pf growth 48h: inhibits P. falciparum growth in the first generation, 48 h | P. falciparum luciferase growth in erythrocytes, 48 h | Potency, µM (doses to about 28.7 µM), without a hit: at the top dose activity change, negative = inhibition, most hits filed as inhibitors | 5.9% of 310,000 active; also: potency is read from the fitted curve at half-maximal effect; % is scaled to controls: 0 for no effect and ±100 for the full control effect
#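 A one-generation exposure of luciferase-tagged malaria parasites in RPMI 1640/Albumax erythrocyte culture, 37 C and 5% CO2. Inhibition is inferred from decreased luminescence after adding detection reagent.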
# CHX counter: counter-screen for Shiga toxin inhibitors: cycloheximide protein synthesis inhibition | cell reporter, cycloheximide protein synthesis inhibition counterscreen | max response, % | 12% of 300,000 active | AID 2314; in the data active = max response mostly above about 13%, no sharp cut-off; inactive = mostly below about 14%; also: read at 38.3 µM for the half of the compounds with a filed dose; 0% is about no effect
# Pf growth 96h: P. falciparum growth inhibition at 96 hours. 6.9% of 320,000 active. Potency, µM (top dose mostly 28.7 µM), inactives show top-dose activity change, negative = inhibition, hits mostly inhibitors. P. falciparum luciferase reporter growth, 96 h; also: potency is read from the fitted curve at half-maximal effect; % is scaled to controls: 0 for no effect and ±100 for the full control effect
#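 96 h incubation, 37 C, 5% CO2, of luciferase-reporter P. falciparum-infected RBCs (2% hematocrit, 0.05% parasitemia final) with test compounds; endpoint luminescence.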
# NS1 inh: blocks influenza NS1 protein function; Potency, µM (doses to about 46.1 µM), for inactives: top-dose activity, positive = more growth; 0.4% of 270,000 active; AID 2326; calls by dose curve; also: potency is read from the fitted curve at half-maximal effect; actives are rising curves; nearly all actives have a fitted effect of over 50% in size
#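 OD600 was taken as the measure of yeast growth restored by compound in an NS1-expressing S. cerevisiae strain. Cells had been washed out of glucose medium and diluted 1:100 into galactose -URA medium, pH 6.0.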
# Shiga toxin inh: inhibitors of Shiga toxin in Vero cells; Vero cells, Shiga toxin protein synthesis inhibition reporter; inhibition, % at 38.7 µM; 9.2% of 290,000 active; in the data active = inhibition mostly above about 28%, no sharp cut-off; inactive = mostly below about 43%; also: 0% is about no effect
# Giardia FBPA inh: inhibitors of Giardia lamblia fructose-1,6-bisphosphate aldolase. purified Giardia FBPA. 0.71% of 290,000 active. Potency, µM (doses to about 59.6 µM), without a hit: at the top dose activity, negative = inhibition, most hits filed as inhibitors. A8B2U2; also: potency is read from the fitted curve at half-maximal effect; % is scaled to controls: 0 for no effect and ±100 for the full control effect; nearly all actives have a fitted effect of over 55% in size
# Target sequence (A8B2U2 whole entry, looked up): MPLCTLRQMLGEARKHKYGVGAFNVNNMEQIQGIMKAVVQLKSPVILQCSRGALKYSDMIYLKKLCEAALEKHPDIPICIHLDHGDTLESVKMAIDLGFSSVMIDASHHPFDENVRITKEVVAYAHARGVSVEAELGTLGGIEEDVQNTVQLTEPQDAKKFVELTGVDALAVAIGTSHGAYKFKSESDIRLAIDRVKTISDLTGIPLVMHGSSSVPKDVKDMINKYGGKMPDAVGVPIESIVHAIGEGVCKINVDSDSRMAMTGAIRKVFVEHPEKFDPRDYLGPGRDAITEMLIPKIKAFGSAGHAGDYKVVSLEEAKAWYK
#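 40 nM FBPA preincubated 10 min at RT with compound (up to 57.5 uM final), then substrate plus GAPDH/TPI/NAD/arsenate coupling and diaphorase/resazurin added. Fluorescence read after 20 min at RT, 525/598 nm.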
# Starred values were filed as active, the others as inactive; i = inactive; ? = inconclusive; · = no result shown; [ ] = remark or other dose. Unless noted, calls follow the shape of the dose curve; as a rule, active = well fitted curve in the direction sought with a large enough effect; inconclusive = small, poorly fitted or top-dose-only effect, or another doubt; inactive = no such curve, though single readings can be large; an effect the other way counts as inactive or inconclusive.
SMILES,Pf growth 48h,CHX counter,Pf growth 96h,NS1 inh,Shiga toxin inh,Giardia FBPA inh
Cc1cc2cc(OCc3ccccc3)ccc2n1C,160%,25*,?,27%,31*,4%
COc1ccc(C)cc1N(CC(=O)NCCSCc1ccco1)S(=O)(=O)c1ccc(C)cc1,0%,-4,-24%,-1%,2,1%
COc1ccc(NC(=O)N2CCCc3ccccc32)cc1OC,16%,16*,-20%,-16%,55,3%
Cn1ncc2c(Nc3ccccc3Cl)nc(Nc3ccccc3Cl)nc21,7.4µM*,-4,?,-2%,-5,1%
CC(C)CN1CCC2(CC1)CCN(C(=O)c1ccco1)CC2,·,·,·,·,·,7%
Cc1cccc(C(=O)O/N=C(\N)Cc2cccc3ccccc23)c1,3.3µM*,-1,?,-137%,-6,10%
CCC1C(=O)NCCN1Cc1nc(-c2ccc(C)s2)oc1C (configuration not stated),11%,-3,?,3%,10,-4%
CN(C)c1ccc(C(C(=O)NCc2ccccc2)N(Cc2ccco2)C(=O)c2snc(C(N)=O)c2N)cc1 (configuration not stated),?,-2,?,-30%,-5,6%
Cc1cc(C)cc(NC(=O)c2ccc([N+](=O)[O-])o2)c1,13µM*,34*,?,·,35*,-26%
O=C(OCC(=O)N1CCCC1)c1c(Cl)ccc(Cl)c1Cl,6%,-1,18%,16%,20,-7%
COC(=O)c1sc(-c2ccc(Cl)cc2)cc1NC(=O)CSCC(=O)O,-3%,-2,16%,7%,1,20%
CCN(CC(=O)Nc1c(F)cccc1F)C(=O)CCCc1cccs1,?,·,-29%,·,·,·
COc1cc(CN2CCCC(C(=O)N3CCc4ccccc4C3)C2)cc(OC)c1OC (configuration not stated),?,8,?,4%,5,?
Cc1c(C)c2ccc(OCC(=O)Nc3cccnc3)c(C)c2oc1=O,49%,26*,?,5%,32,2%
CCOc1ccccc1N(C(=O)c1ccccc1Cl)C1=NC(C)(C)CS1,?,-1,?,·,12,1%
C=CCC(O)(CC=C)C(C)N (configuration not stated),-13%,-3,6%,-4%,-24,-6%
O=C(Nc1ccc(N2CCCC2)cc1)c1ccccc1F,-52%,43*,-18%,?,43*,?
CCc1cc(C(=O)OC)c(NC(=O)CN2CCN(C(=O)C3CCCO3)CC2)s1 (configuration not stated),?,-4,0.66µM*,-19%,-8,·
CC1CC(=O)c2c(cc3c(-c4c(O)cc(O)c5c(O)c6c(cc45)OC(C)CC6=O)c(O)cc(O)c3c2O)O1 (configuration not stated),0.41µM*,2,6%,?,-20,-27%
CC1CC(C)CN(Cc2nc(N)nc(Nc3ccccc3)n2)C1 (configuration not stated),?,2,10µM*,3%,14,8%
N#Cc1ccc(S(=O)(=O)NC2CCCCNC2=O)cc1 (configuration not stated),·,-3,-4%,-7%,-3,24%
Cc1ccc(C(=O)N2CCN(Cc3ccccc3)CC2)cc1S(=O)(=O)N1CCOCC1,-16%,·,?,·,·,·
COc1ccc(NC(=S)NC(C)C(c2ccccc2)N2CCOCC2)cc1 (configuration not stated),?,9,15µM*,·,-5,0%
CC(=O)CC(C)(C)NC(C)=S,14%,-3,25%,7%,-6,3%
NC(=O)CC(NC(=O)Cc1ccc(Br)cc1)c1ccc(N2CCc3ccccc3C2)c([N+](=O)[O-])c1 (configuration not stated),?,-1,?,28%,-6,-1%
SMILES,Pf growth 48h,CHX counter,Pf growth 96h,NS1 inh,Shiga toxin inh,Giardia FBPA inh
O=C(Oc1ccccc1C(=O)Nc1ccccc1)c1ccc(Br)c([N+](=O)[O-])c1,33%,50*,41%,-41%,26*,1%
COc1ccc(-c2nnc3n2N=C(c2ccc(OC)cc2OC)CS3)cc1,·,7,·,·,-10,4%
COc1cc(C(CC(=O)Nc2cccc(C)n2)N2Cc3ccccc3C2=O)cc(OC)c1OC (configuration not stated),0%,-1,9%,7%,3,-5%
Clc1nc(-c2cccnc2)nc2scc(-c3ccccc3)c12,12µM*,29*,1µM*,-7%,40*,5%
CCC(C)Nc1nc(N)c([N+](=O)[O-])c(Nc2ccccc2OC)n1 (configuration not stated),12µM*,-2,10µM*,-73%,-5,-3%
Cc1ccc(Nc2nc(Cl)c(C=O)s2)cc1Cl,22%,23*,39%,·,25,-12%
O=C(COc1ccc(-c2ccccc2)cc1)NNC(=O)Nc1ccccc1,-5%,·,?,·,·,·
CCCCCCC#CC1C=CC(OC(=O)OCC)C(COC(=O)OCC)O1 (configuration not stated),·,·,·,·,·,-5%[12.9 µM]
O=C(Nc1c(-c2ccccc2)nc2ccc(Cl)cn12)c1cccs1,0%,10,5.2µM*,10%,-4,-5%
Cc1cccc2c1cnn2C(=O)CCC(=O)NCC(C)c1ccccc1 (configuration not stated),3%,-3,?,-6%,-2,8%
O=C(CC1SC(=Nc2cccc3ccccc23)N(Cc2ccccn2)C1=O)Nc1ccccc1Br (configuration not stated),9.3µM*,-3,8.3µM*,18%,2,-9%
Fc1ccc(-n2cc(-c3ccccc3)c3c(NN4CCOCC4)ncnc32)cc1,15µM*,-4,?,-15%,-11,7%
Cn1c2ccccc2c(=O)c2c(=O)n(C3CCCCC3)c(-c3cccs3)nc21,6.6µM*,2,·,11%,25,12%
CCOC(=O)c1c(C)[nH]c(C(=O)CSc2nc(C)cc(C)n2)c1C,?,-2,?,3%,14,1%
CCOC(=O)c1cnc2ccc(OCC)cc2c1N1CCN(c2ccccc2)CC1,?,-4,·,-16%,-18,-8%
O=C(COC(=O)CSc1ccc([N+](=O)[O-])cc1)NCCCc1ccccc1,10%,-3,24%,-27%,16,·
Clc1ccc(-c2ccc(CNCC3CCCO3)o2)cc1 (configuration not stated),34%,35*,55%,-3%,96*,-9%
Cc1ccc(N/N=C/c2ccncc2)cc1,?,42*,?,-57%,87*,5%
COc1ccc(C2CC(=O)N(c3ccccc3)C3=C2C(=O)CCC3)cc1 (configuration not stated),-5%,8,0%,4%,-18,11%
Cc1sc(NC(=O)CCl)c(C(=O)c2ccccc2)c1C,13µM*,12*,92%,-36%,-7,9%
CC1(C)Oc2cc(N)c([N+](=O)[O-])cc2O1,3%,3,-6%,0%,-8,0%
CN(C(=S)Nc1cccnc1)c1ccc(O)cc1,59%,9,77%,-3%,23*,?
CC1(c2ccccc2)CC(C)(C)N(C(=O)C2CCCO2)c2ccccc21 (configuration not stated),·,4,2.3µM*,-95%,-9,-2%
